Test results published in PubChem BioAssay.
Active and inactive are the calls of the source. Unless noted, the rule behind the calls is not given here.

Legend:
[1] = test system: Wnt5a (protein binding on small-molecule microarray); test: Wnt5a binders on small-molecule microarray, primary screen, biophysical, 635/667 nm fluorescence (AID 1142); conditions: 635 nm fluorescence, higher = more signal;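 note: fluorescence read at 667 nm with signal to noise per printed feature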
[2] = cell viability in Huh7 cells, primary screen, cytotoxicity control for HCV replication inhibitor project, CellTiter-Glo luminescence, basal, 48 h (AID 1143); conditions: Huh7 HCV replicon, higher = more signal, called active from +8 up or from −8 down;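 note: Huh7 hepatoma cells carrying a hepatitis C replication reporter with no stimulus; test concentration not given here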
[3] = P. aeruginosa biofilm formation inhibitors, primary screen, PAO1 strain, BacTiter-Glo luminescence, LB-PBS (AID 1144); conditions: 12 h, higher = more signal
[4] = CREB reporter modulators without forskolin, primary screen, cell-based, PC12, CRE-LacZ reporter, unstimulated (AID 1145); conditions: no forskolin, luminescence, 4.5 h, higher = more signal, called active from +8 up or from −8 down
[5] = CREB reporter modulators under forskolin, primary screen, cell-based, PC12, CRE-LacZ reporter, forskolin-stimulated (AID 1146); conditions: luminescence, 4.5 h, higher = more signal, called active from +8 up or from −8 down;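 note: PC12 cells with 6xCRE LacZ reporter stimulated by forskolin 10 µM; beta-galactosidase reporter signal reflecting CREB driven transcription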
[6] = target: Streptavidin (Streptomyces avidinii) (UniProt P22629); test: streptavidin binders on small-molecule microarray, primary screen, artefact control for SMM compound annotation, biophysical, 635/667 nm fluorescence (AID 1147); conditions: streptavidin binding, higher = more signal;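 note: signal reflects streptavidin binding to arrayed compounds as a control protein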
Streptavidin (Streptomyces avidinii), sequence (P22629 whole entry, looked up): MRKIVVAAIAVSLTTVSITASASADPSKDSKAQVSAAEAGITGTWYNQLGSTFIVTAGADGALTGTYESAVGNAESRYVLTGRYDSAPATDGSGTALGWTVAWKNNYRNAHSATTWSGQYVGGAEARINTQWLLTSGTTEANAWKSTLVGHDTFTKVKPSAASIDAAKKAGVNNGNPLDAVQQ

[7] = small-molecule binders of probe aInhba, primary screen, biochemical, small-molecule microarray, 635/667 nm fluorescence (AID 1148); conditions: higher = more signal;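 note: score merges 667nm spot fluorescence with signal-to-noise for antibody binding to printed compounds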
[8] = target: Torsin-1A (Homo sapiens) (UniProt O14656); test: torsin A binders from cell lysate, primary screen, small-molecule microarray, wild-type, 635/667 nm (AID 1149); conditions: COS7 hTOR1A-WT lysate, 635 nm fluorescence, higher = more signal
Torsin-1A (Homo sapiens), sequence (O14656 whole entry, looked up): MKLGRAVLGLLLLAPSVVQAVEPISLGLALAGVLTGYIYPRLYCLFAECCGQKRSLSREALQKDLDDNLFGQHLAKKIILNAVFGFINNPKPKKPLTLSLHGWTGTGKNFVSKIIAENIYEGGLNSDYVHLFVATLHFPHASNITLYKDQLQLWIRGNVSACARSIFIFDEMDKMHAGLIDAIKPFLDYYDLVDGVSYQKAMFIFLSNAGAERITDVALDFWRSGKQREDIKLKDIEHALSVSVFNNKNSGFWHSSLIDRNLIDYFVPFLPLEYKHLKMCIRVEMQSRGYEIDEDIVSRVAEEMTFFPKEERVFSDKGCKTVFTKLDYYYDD

[9] = target: Torsin-1A (Homo sapiens) (UniProt O14656); test: small-molecule binders of mutant TOR1A in lysate, primary screen, cell lysate, small-molecule microarray, COS7 lysate, 635/667 nm fluorescence (AID 1150); conditions: COS7 hTOR1A mutant lysate, 635 nm fluorescence, higher = more signal;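 note: score pools 667 nm emission and signal to noise measuring lysate protein binding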
[10] = test system: Sonic hedgehog protein (Shh); test: small-molecule binders of Shh protein, primary screen, biochemical, small-molecule microarray, 635/667 nm fluorescence (AID 1151); conditions: small-molecule microarray binding, 635 nm fluorescence; higher = more signal;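 note: Shh protein binding to compounds spotted on small-molecule microarray slides; score combines spot fluorescence intensity with signal-to-noise across triplicate slides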
[11] = E. coli DRC41 culture turbidity changes, primary screen, E. coli filamentation inducer project, strain DRC41, OD650, 48 h (AID 1152);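 note: E. coli MC1000 strain DRC41 lacking acrAB efflux pump and sulA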; conditions: E. coli DRC41 (acrAB sulA), higher = more signal, called active from +8 up or from −8 down
[12] = small-molecule binders of probe aLefty1, primary screen, biochemical, small-molecule microarray, 635/667 nm fluorescence (AID 1153); conditions: higher = more signal;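 note: score merges spot fluorescence with signal-to-noise ratio from the scanned slide images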
[13] = PSAC antagonists in infected red cells, primary screen, cell-based, P. falciparum Indochina, OD700, 1 h (AID 1154); conditions: P. falciparum Indochina infected RBC osmotic lysis, higher = more signal, called active from +8 up or from −8 down
[14] = PSAC antagonists in infected red cells, primary screen, cell-based, P. falciparum Indochina, OD700, 2 h (AID 1155);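 note: lysis reports solute entry through the parasite surface anion channel PSAC; channel blockers reduce lysis of infected cells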; conditions: P. falciparum Indochina infected erythrocytes, osmotic lysis OD700; higher = more signal, called active from +8 up or from −8 down
[15] = osmotic lysis modulators in infected erythrocytes, primary screen, PSAC antagonist project, cell-based, P. falciparum Indochina, OD700, 3 h (AID 1156); conditions: higher = more signal, called active from +8 up or from −8 down
[16] = PSAC antagonists in infected red cells, primary screen, cell-based, P. falciparum Indochina, OD700, 18 h (AID 1157); conditions: P. falciparum Indochina infected erythrocytes, osmotic lysis OD700, 18 h; higher = more signal, called active from +8 up or from −8 down
[17] = modulators of S6 phosphorylation in cells, primary screen, cell-based, A549, cytoblot, luminescence, serum-stimulated (AID 1158); conditions: A549 phospho-S6 cytoblot, 5 h, higher = more signal;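 note: serum-stimulated A549 lung adenocarcinoma cells; signal is phosphorylated S6 detected by cytoblot immunostaining with HRP secondary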
[18] = target: NADPH oxidase 2 (Homo sapiens) (UniProt P04839); test: NOX2-dependent H2O2 signal modulators, primary screen, NOX inhibitor project, cell-based, HEK293-NOX2, PMA-stimulated, Amplex Red fluorescence (AID 1159); conditions: 45 min, higher = more signal, called active from +8 up or from −8 down; note: test concentration not given here
NADPH oxidase 2 (Homo sapiens), sequence (P04839 whole entry, looked up): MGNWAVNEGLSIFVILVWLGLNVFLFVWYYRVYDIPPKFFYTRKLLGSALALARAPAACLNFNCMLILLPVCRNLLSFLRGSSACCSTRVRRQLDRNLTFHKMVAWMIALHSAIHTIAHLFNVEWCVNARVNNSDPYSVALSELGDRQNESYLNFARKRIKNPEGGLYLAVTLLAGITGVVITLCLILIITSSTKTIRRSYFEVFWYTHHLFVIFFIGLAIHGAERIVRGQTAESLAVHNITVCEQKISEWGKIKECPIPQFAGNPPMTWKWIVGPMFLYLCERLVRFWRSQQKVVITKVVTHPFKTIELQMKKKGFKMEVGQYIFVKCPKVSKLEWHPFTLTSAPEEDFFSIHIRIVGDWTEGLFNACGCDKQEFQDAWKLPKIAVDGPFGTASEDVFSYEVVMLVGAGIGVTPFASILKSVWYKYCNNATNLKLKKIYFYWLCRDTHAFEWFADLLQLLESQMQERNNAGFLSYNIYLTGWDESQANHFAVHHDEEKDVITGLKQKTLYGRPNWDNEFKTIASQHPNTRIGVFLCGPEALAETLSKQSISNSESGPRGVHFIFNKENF

[19] = target: NADPH oxidase 4 (Homo sapiens) (UniProt Q9NPH5); test: NOX4-dependent H2O2 signal modulators, primary screen, NOX inhibitor project, cell-based, HEK293-NOX4, tetracycline-induced, Amplex Red fluorescence (AID 1160); conditions: 45 min, higher = more signal, called active from +8 up or from −8 down
NADPH oxidase 4 (Homo sapiens), sequence (Q9NPH5 whole entry, looked up): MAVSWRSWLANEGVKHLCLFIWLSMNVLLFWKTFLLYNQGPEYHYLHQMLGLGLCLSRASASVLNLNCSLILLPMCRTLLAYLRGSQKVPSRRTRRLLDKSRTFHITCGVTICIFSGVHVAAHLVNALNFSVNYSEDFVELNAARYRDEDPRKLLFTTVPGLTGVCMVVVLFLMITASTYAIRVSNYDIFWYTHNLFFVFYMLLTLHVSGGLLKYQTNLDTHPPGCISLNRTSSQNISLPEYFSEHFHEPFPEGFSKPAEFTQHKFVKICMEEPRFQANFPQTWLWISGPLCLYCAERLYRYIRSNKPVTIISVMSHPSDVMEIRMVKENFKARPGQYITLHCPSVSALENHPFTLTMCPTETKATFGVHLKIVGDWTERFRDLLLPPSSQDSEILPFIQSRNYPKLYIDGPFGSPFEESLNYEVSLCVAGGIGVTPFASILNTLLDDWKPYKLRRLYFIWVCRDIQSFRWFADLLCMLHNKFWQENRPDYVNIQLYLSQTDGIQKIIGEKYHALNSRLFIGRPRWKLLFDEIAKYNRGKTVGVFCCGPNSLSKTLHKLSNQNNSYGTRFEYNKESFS

[20] = target: NADPH oxidase 5 (Homo sapiens) (UniProt Q96PH1); test: NOX5-dependent H2O2 signal modulators, primary screen, NOX inhibitor project, cell-based, HEK293-NOX5, Amplex Red fluorescence (AID 1161); conditions: HEK293-NOX5, ionomycin, 45 min, higher = more signal
NADPH oxidase 5 (Homo sapiens), sequence (Q96PH1 whole entry, looked up): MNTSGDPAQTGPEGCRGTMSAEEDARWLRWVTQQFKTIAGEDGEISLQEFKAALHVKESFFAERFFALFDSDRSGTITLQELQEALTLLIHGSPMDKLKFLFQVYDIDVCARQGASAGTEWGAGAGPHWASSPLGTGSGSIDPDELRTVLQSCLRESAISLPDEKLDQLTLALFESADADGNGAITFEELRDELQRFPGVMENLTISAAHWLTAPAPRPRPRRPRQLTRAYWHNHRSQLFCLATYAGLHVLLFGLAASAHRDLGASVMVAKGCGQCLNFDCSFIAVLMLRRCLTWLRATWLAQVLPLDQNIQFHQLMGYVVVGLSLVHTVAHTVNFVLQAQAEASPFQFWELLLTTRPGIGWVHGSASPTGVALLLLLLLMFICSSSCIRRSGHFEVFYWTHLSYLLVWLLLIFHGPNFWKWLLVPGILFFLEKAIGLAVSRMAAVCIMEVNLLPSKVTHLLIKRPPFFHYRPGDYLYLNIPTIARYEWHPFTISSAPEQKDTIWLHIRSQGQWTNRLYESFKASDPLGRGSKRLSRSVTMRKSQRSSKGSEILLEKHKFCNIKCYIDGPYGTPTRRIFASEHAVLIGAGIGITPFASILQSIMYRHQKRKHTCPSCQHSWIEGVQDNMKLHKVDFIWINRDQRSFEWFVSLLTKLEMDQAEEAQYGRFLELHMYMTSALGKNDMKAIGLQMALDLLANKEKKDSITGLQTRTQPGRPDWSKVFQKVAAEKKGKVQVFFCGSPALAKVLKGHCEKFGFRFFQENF

| SMILES | composite z-score [1] | z-score [2] | z-score [3] | z-score [4] | z-score [5] | composite z-score [6] | composite z-score [7] | composite z-score [8] | composite z-score [9] | composite z-score [10] | z-score [11] | composite z-score [12] | z-score [13] | z-score [14] | z-score [15] | z-score [16] | z-score [17] | z-score [18] | z-score [19] | z-score [20] |
| --- | --- | --- | --- | --- | --- | --- | --- | --- | --- | --- | --- | --- | --- | --- | --- | --- | --- | --- | --- | --- |
| CCc1cccc(NC(=O)O[C@H]2[C@H](OC(=O)Nc3ccccc3)[C@H](OC(=O)Nc3ccccc3)[C@@H](OC)O[C@@H]2CO)c1 | 0.428 | -6.02 (inactive) | -0.0223 (inactive) | 1.03 (inactive) | -1.2 (inactive) | 1.03 | 0.212 | -0.417 | 0.778 | 0.0653 | -1.42 (inactive) | 0.253 | 10.1 (active) | 3.34 (inactive) | -1.53 (inactive) | 1.92 (inactive) | 0.213 | -1.12 (inactive) | -0.593 (inactive) | -1.3 |
| COCCOC(=O)N1C(=O)[C@@]2(c3cc(C#CC4(O)CCCCCC4)ccc31)[C@H](C(=O)N1CCN(c3ncccn3)CC1)[C@H]1C(=O)O[C@H](c3ccccc3)[C@H](c3ccccc3)N1[C@@H]2c1ccccc1OCCO | 0.329 | -2.56 (inactive) | 0.884 (inactive) | 0.204 (inactive) | 1.22 (inactive) | 0.0715 | 0.258 | 0.835 | 0.577 | 1.52 | -0.53 (inactive) | 0.487 | 1.57 (inactive) | 0.276 (inactive) | 0.547 (inactive) | 0.384 (inactive) | -0.21 | 1.82 (inactive) | -0.726 (inactive) | 1.31 |
| COCC(=C=CC[C@H](O)c1cccc(OCCO)c1)C[C@H](O)COCc1ccccc1 | 0.191 | -0.33 (inactive) | -0.218 (inactive) | 5.03 (inactive) | 1.74 (inactive) | -0.599 | 0.264 | 2.41 | 1.31 | 1.28 | -0.0371 (inactive) | 0.213 | 9.2 (active) | 1.07 (inactive) | 0.307 (inactive) | 0.404 (inactive) | -0.234 | -0.436 (inactive) | -0.797 (inactive) | -1.39 |
| CN(C)C(=O)[C@@]1(Cc2ccccc2N=[N+]=[N-])N=C(c2ccc(OCCCO)cc2)O[C@H]1c1ccccc1 | 0.797 | -4.41 (inactive) | -1.63 (inactive) | 0.872 (inactive) | 0.361 (inactive) | 1.84 | 0.841 | 0.106 | 0.401 | -0.361 | -0.369 (inactive) | 0.465 | 25.7 (active) | 12.4 (active) | 2.85 (inactive) | 1.94 (inactive) | -0.482 | -3.93 (inactive) | 0.711 (inactive) | -2.45 |
